This is an account of results in PubChem BioAssay AID1220 (Sanford-Burnham Center for Chemical Genomics, 2008).

One may read the inhibition as the relative decrease from the control value, in per cent.

Structures are written as SMILES. In all, about 190,000 compounds went through this assay and about 1,300 (0.68%) were called active. No stated cut-off is given here; in the data, active means inhibition above about 50%; inactive means the rest. The full list was thinned out, with actives kept by preference.

In the assay the target is Mannose-6-phosphate isomerase (Homo sapiens) (UniProt P34949). Put plainly: MPI inhibition at elevated mannose 6-phosphate – biochemical, fluorescence intensity, high mannose 6-phosphate, primary screen (AID 1220). To be noted: recombinant PMI enzyme, coupled fluorescence intensity; at 20 µM; stronger effect = higher value.
Chain of Mannose-6-phosphate isomerase (Homo sapiens) (P34949 whole entry, looked up): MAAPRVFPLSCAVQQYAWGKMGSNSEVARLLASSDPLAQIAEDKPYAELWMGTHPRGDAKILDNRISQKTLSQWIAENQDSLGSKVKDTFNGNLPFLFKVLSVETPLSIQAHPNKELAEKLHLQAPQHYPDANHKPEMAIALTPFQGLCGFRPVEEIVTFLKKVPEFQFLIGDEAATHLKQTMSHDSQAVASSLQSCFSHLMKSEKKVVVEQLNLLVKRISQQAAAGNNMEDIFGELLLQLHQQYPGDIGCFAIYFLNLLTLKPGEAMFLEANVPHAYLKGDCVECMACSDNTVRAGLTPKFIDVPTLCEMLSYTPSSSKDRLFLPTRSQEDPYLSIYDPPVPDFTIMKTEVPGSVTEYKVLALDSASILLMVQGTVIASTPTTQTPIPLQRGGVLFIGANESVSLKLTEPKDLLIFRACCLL
In the case of `O=S(=O)(O/N=C1\CCCc2ccccc21)c1ccccc1`, the inhibition was -10.1% (inactive).

As for `CN(C)c1nc(OCCNC(=O)Nc2ccc(Cl)cc2)nc(N(C)C)n1`, the inhibition is 1.2% (inactive).

`Cc1ccc(-c2csc(NC(=O)CSc3ncn(-c4ccccc4)n3)n2)cc1`: the inhibition was 0% (inactive).

For the compound `Cn1c(=O)[nH]c(=O)c2c1nc(N1CCOCC1)n2CC(O)COc1ccc2ccccc2c1` (configuration not stated), the inhibition was 6.5% (inactive).

On to `Cc1c(Br)c([N+](=O)[O-])nn1CC(=O)NCCc1c[nH]c2ccccc12`, for which the inhibition is 6.1% (inactive).

Take `O=C(CCCCCn1c(=O)[nH]c2ccccc2c1=O)N1CCN(Cc2ccc3c(c2)OCO3)CC1`: the inhibition is -4% (inactive).

For `Cn1c(/C(C#N)=C/c2ccncc2)nc2ccccc21`, the inhibition is 30.7% (inactive).

As to `O=c1c2ccccc2sn1-c1cc(S(=O)(=O)N2CCOCC2)ccc1N1CCCC1`, the inhibition was 77.3% (active).

For the compound `Cc1c(Nc2cc(N3CCOCC3)c3nonc3c2[N+](=O)[O-])c(=O)n(-c2ccccc2)n1C`, the inhibition was 27.1% (inactive).

Take `COc1ccccc1C(=O)N/N=C/c1cnc2ccccc2n1`: the inhibition is -4.4% (inactive).

Consider `COc1ccc(C(=O)Nc2nc3ccc(S(C)(=O)=O)cc3s2)cc1OC`, for which the inhibition was 7.7% (inactive).

With `N#C/C(=N\Nc1cc(Cl)cc(Cl)c1)c1nnc2n1CCCCC2`, the inhibition was 14.3% (inactive).

Regarding `O=c1oc2c(CN3CCOCC3)c(O)ccc2c2ccccc12`, the inhibition is 0.8% (inactive).

For the compound `CCc1ccc(NC(=S)Nc2cccc3cnccc23)cc1`, the inhibition was 51.5% (active).

With `CCOC(=O)c1sc(NC(=S)NC(=O)c2ccccc2Cl)c(C(=O)OCC)c1C`, the inhibition was 5.4% (inactive).

Take `C/C(=N/OCc1ccc(Br)cc1)c1ccccn1`: the inhibition was 1.2% (inactive).

As to `Cc1ccccc1-n1c(=O)cc(N2CCCCCC2)[nH]c1=O`, the inhibition is 62.9% (active).

Take `O=C(Cn1nc(-c2ccccc2)ccc1=O)Nc1cccc(NC(=O)c2ccccn2)c1`: the inhibition is -11.7% (inactive).

On to `CCNC(=S)Nc1ccc(S(=O)(=O)Nc2cc(C)nc(C)n2)cc1`, for which the inhibition was -7.6% (inactive).

As to `O=C(CCl)Nc1cc(S(=O)(=O)N2CCCCCC2)ccc1Cl`, the inhibition was 4.5% (inactive).

Take `O=C(O)CCSc1nnc(COc2ccc([N+](=O)[O-])cc2)n1-c1ccccc1`: the inhibition was 7.5% (inactive).

On to `CCOP(=O)(CC(C(C)=O)C(O)c1ccccc1)OCC` (configuration not stated), for which the inhibition is 11.7% (inactive).

Take `CC1=C(C#N)C(=O)NC(=O)/C1=C/c1ccc(-c2ccc(S(N)(=O)=O)cc2)o1`: the inhibition is 18.1% (inactive).

In the case of `COc1ccccc1NC(=O)c1sc2nc(-c3ccco3)ccc2c1N`, the inhibition is 11.5% (inactive).

`Cc1cc(NC(=O)COc2ccccc2C)no1`: the inhibition is -5.2% (inactive).

Regarding `N#CC1=C(N)SC2(CCCCC2)SC1c1ccccc1` (configuration not stated), the inhibition is -5.5% (inactive).

Regarding `Cc1cc(C)nc(NS(=O)(=O)c2ccc(Br)cc2)n1`, the inhibition is -3.5% (inactive).

With `CCC(=O)Nc1cc2[nH]c(=O)cc(C)c2cc1C`, the inhibition is 54.6% (active).

Regarding `CCN(CC)c1ccc(/C=N/NC(=S)NC)c(O)c1`, the inhibition is 21.9% (inactive).

Take `Cc1ccc(S(=O)(=O)Nc2ccc(O)c3ncccc23)cc1`: the inhibition was 27.9% (inactive).

In the case of `CC1(C)CC(=O)C2=C(C1)NC(=O)CC2c1ccc(F)cc1` (configuration not stated), the inhibition is -3.1% (inactive).

For `CC(C)CC(N=Cc1c(O)c2ccccc2oc1=O)C(=O)O` (configuration not stated), the inhibition is -10.2% (inactive).

Regarding `O=c1cc(Nc2ccc3c(c2)OCCO3)[nH]c(=O)n1-c1ccc(Cl)cc1`, the inhibition was 8% (inactive).

Regarding `Cc1nnc(N/N=C/c2ccco2)n1N`, the inhibition is 56.6% (active).

For `Cc1cc(C)cc(OCC(=O)OCCN2C(=O)c3ccccc3C2=O)c1`, the inhibition was 11.5% (inactive).

As for `Cc1nn(-c2nc3ccccc3s2)c(N)c1-c1ccc(Cl)cc1`, the inhibition is -4.7% (inactive).

Consider `Brc1ccc(-c2ccc(/C=N/Nc3nc(N4CCOCC4)nc(N4CCOCC4)n3)o2)cc1`, for which the inhibition was 5.4% (inactive).

For `CC(=O)c1ccc(NC(=O)Nc2ccc([N+](=O)[O-])cc2)cc1`, the inhibition was -0.1% (inactive).

Take `Cc1cccc(C)c1NC(=O)CSc1nnc(Cc2ccccc2)o1`: the inhibition is -13.2% (inactive).

In the case of `COC(=O)c1c(-c2ccco2)csc1NC(=O)C1CC=CCC1C(=O)O` (configuration not stated), the inhibition is 59% (active).

On to `O=C(CSCc1ccccc1)N/N=C/c1ccc(OCC(=O)N2CCCCC2)cc1`, for which the inhibition is 2% (inactive).

In the case of `O=C(/C=C/c1cccs1)NC1CC1`, the inhibition was -8.9% (inactive).

With `O=C(Oc1cccc2c(O)cccc12)c1ccccc1`, the inhibition is 23.5% (inactive).

For the compound `CN1CCN(c2ccc(NC(=O)c3sc4ccccc4c3Cl)cc2)CC1`, the inhibition was 10.7% (inactive).

Consider `O=C(CN1CCN(c2ccc(O)cc2)CC1)NC(c1ccccc1)c1ccccc1`, for which the inhibition is 64% (active).

On to `COc1ccc(NC(=S)Nc2ccc(N(C)C(C)=O)cc2)cc1`, for which the inhibition is 17.5% (inactive).

For `O=C(O)/C=C/C(=O)N1CCN(c2ccccc2F)CC1`, the inhibition is 2.7% (inactive).

As for `O=C1CCCC2=C1C(c1cccc(O)c1)c1c(ccc3ncccc13)N2` (configuration not stated), the inhibition was 35.4% (inactive).

As to `CCOc1cc(NC(=S)NC)c(OCC)cc1NC(=O)c1ccco1`, the inhibition is 49.7% (inactive).

Turning to `O=C(Cn1cncn1)N/N=C/c1ccc(Cl)cc1`, the inhibition is -5% (inactive).

Take `O=C(Nc1ccc(F)cc1)N1CCOCC1`: the inhibition is 1.9% (inactive).

For the compound `CN1c2ccccc2N(C)C1c1c(O)ccc2ccccc12`, the inhibition was 55.3% (active).

Take `Cc1[nH]n(-c2ccccc2)c(=O)c1C(c1ccccc1C(=O)O)c1c(C)[nH]n(-c2ccccc2)c1=O`: the inhibition is -21.9% (inactive).

For the compound `Nn1c(SCc2ccccn2)nncc1=O`, the inhibition was -1.6% (inactive).

Regarding `CC(C)CCN1CCN(C2CCN(c3ccccc3)CC2)CC1CCO` (configuration not stated), the inhibition was 7% (inactive).

As to `C=CCOc1cc(OC)c(OC)c(OC)c1`, the inhibition is 54.8% (active).

Turning to `O=S(=O)(NCc1ccccc1)c1cccc(S(=O)(=O)N2CCOCC2)c1`, the inhibition was 4.1% (inactive).

Turning to `CCCCCCOC1(c2ccccc2)OC(=O)c2ccccc21` (configuration not stated), the inhibition was 11.5% (inactive).

Consider `CS(=O)(=O)c1ccc(C(=O)N2CCc3ccccc3C2)cc1`, for which the inhibition is -6.6% (inactive).

Take `O=[N+]([O-])c1ncccc1Oc1nc(-c2cccnc2)nc2ccccc12`: the inhibition is 65.8% (active).

`Cc1cc(NC(=O)CN2CCN(S(=O)(=O)c3ccc(Cl)cc3)CC2)no1`: the inhibition was 2.2% (inactive).

`CCOC(=O)c1c(C)[nH]c2ccc(O)cc12`: the inhibition was 6% (inactive).

Regarding `C=CCc1cc(/C=C/c2nc(O)c([N+](=O)[O-])c(=O)[nH]2)cc(OC)c1O`, the inhibition was 68.9% (active).

With `CCOC(=O)c1nn(-c2ccc(F)cc2)c(C)c1C(C)=O`, the inhibition is -0.1% (inactive).

`Cc1nn(-c2ccccc2)c2[nH]c(=O)c(CNc3ccc(N4CCOCC4)cc3)cc12`: the inhibition is 55.6% (active).

`CCCC(=O)NC(c1ccc(OC)c(OC)c1)c1cc(Cl)c2cccnc2c1O` (configuration not stated): the inhibition was 48.4% (inactive).

As for `C/C(CC(=O)Nc1ccccn1)=N\NC(=O)C(=O)Nc1ccccc1C`, the inhibition was 13% (inactive).

Turning to `O=C1C(Cl)=C(NCCN2CCCCC2)C(=O)c2ccccc21`, the inhibition was 54.3% (active).

As for `COc1cccc(/C=N\NC(=O)C2C(=O)NCC2c2ccccc2)c1O` (configuration not stated), the inhibition is -17% (inactive).

As to `O=C1C=C(Nc2cccc(O)c2)CC(c2ccco2)C1` (configuration not stated), the inhibition is 12% (inactive).

`Cc1ccc(/C(N)=N/OC(=O)c2cccc(F)c2)cc1`: the inhibition was 3.9% (inactive).

As for `O=S(=O)(Cc1ccc(Cl)cc1)NCC1CCCO1` (configuration not stated), the inhibition was 14.9% (inactive).

With `COc1ccc(C(=O)NCc2nnc(SCC(=O)Nc3cccc(F)c3)o2)cc1`, the inhibition was -10.6% (inactive).

For the compound `CC(C)CC(=O)NC(=S)Nc1ccccn1`, the inhibition was -9.5% (inactive).

`Cc1cccc2cc(CN(CCCN(C)C)C(=S)NCCc3ccccc3)c(=O)[nH]c12`: the inhibition is -1.6% (inactive).

`Cc1c(Nc2cc(N3CCCC(C)C3)c3nonc3c2[N+](=O)[O-])c(=O)n(-c2ccccc2)n1C` (configuration not stated): the inhibition was 44.3% (inactive).

For the compound `COc1cc(NC(=O)CSc2c3c(nc4ccccc24)CCC3)cc(OC)c1OC`, the inhibition was -3.7% (inactive).

Consider `COc1cc(N2CCCC2)c(OC)cc1/C=C1/NC(=S)NC1=O`, for which the inhibition was 27.9% (inactive).

Take `Cc1cc(=O)n2ccsc2n1`: the inhibition was -2.4% (inactive).

As to `COc1ccc(C2C(C#N)=C(N)N(c3ncn[nH]3)C3=C2C(=O)CCC3)cc1` (configuration not stated), the inhibition was 43.2% (inactive).

For `Cc1ccc(C)c(NC(=O)CCC(=O)NNC(=O)C(c2ccccc2)c2ccccc2)c1`, the inhibition was -16.3% (inactive).

Turning to `O=C1c2ccccc2C(=O)N1CCN1CCCCC1`, the inhibition is 2.7% (inactive).

Consider `CCN(c1ccccc1)S(=O)(=O)c1ccc2[nH]cc(C(=O)N3CCOCC3)c(=O)c2c1`, for which the inhibition was 8.3% (inactive).

For `Nc1nc(NCc2ccco2)nn1-c1ccccc1`, the inhibition was 2% (inactive).

For the compound `CC(=O)N1CCC(N(CCCOC(C)C)C(=O)Nc2ccc(C)c(C)c2)CC1`, the inhibition was 0.4% (inactive).

As for `CC(C)(C)NC(=O)C(c1ccncc1)N(C(=O)Cn1nnc(-c2ccc(F)cc2)n1)c1ccccc1F` (configuration not stated), the inhibition is 1.9% (inactive).

Turning to `COCc1cc(C)nc(SCC(=O)Nc2ccccc2C)c1C#N`, the inhibition is -4.7% (inactive).

In the case of `CN(C)c1ccc(C(=O)c2ccc(N(C)C)c(N)c2)cc1N`, the inhibition is 23.2% (inactive).

As to `O=S(=O)(c1ccc(NC(=S)Nc2ccc3c(c2)OCO3)cc1)N1CCOCC1`, the inhibition was 52.2% (active).

`Cc1cc(C)n(-c2nc(NCc3cccnc3)c3c4c(sc3n2)COC(C)(C)C4)n1`: the inhibition was 6.9% (inactive).

Consider `CCCCCOC(=O)CSc1nc2c(c(=O)[nH]c(=O)n2C)n1CCc1ccccc1`, for which the inhibition was 107% (active).

For the compound `CC(=O)Nc1cccc(NC(=O)Nc2ccc(F)cc2F)c1`, the inhibition was 19.6% (inactive).

Consider `Oc1ccc(/C=N/N=C/c2ccc(O)cc2)cc1`, for which the inhibition is -2.8% (inactive).

For `CC(=O)C(=Nc1ccccc1Cl)NNc1ccc(Cl)cc1`, the inhibition was -52.8% (inactive).

`CC(=O)Nc1ccc(S(=O)(=O)N2CCN(C(=O)N3CCOCC3)CC2)cc1`: the inhibition is 1.8% (inactive).

Regarding `CC1CC(NC(=O)c2ncn[nH]2)CC(C)(C)C1` (configuration not stated), the inhibition is -12.5% (inactive).

For `CCc1ccc(N2CC(C(=O)N/N=C/c3cc([N+](=O)[O-])ccc3O)CC2=O)cc1` (configuration not stated), the inhibition was -15.8% (inactive).
